# Pf growth 96h: P. falciparum growth inhibition at 96 hour, primary screen for plastid delayed-death inhibitors | P. falciparum luciferase reporter growth, 96 h | Potency, µM (highest dose often 28.7 µM), for the others: at the highest dose activity change, negative = inhibition, hits mostly inhibitors | hit rate 6.9% among 320,000 | AID 504834; further: potency means the concentration at half of the fitted maximal effect; on the % scale 0 is the no-effect control and ±100 the full control effect
#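 Infected RBCs, 2% Hct / 0.05% parasitemia final; luciferase-reporter P. falciparum; cpd 96 h, 37 C, 5% CO2; luciferase detection reagent; luminescence.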
# CHX counter: affects cycloheximide protein synthesis inhibition readout, counter-screen | AID 2314 | max response, % | cell reporter, cycloheximide protein synthesis inhibition counterscreen | hit rate 12% among 300,000; in the data active means max response mostly above about 13%, no sharp cut-off; inactive means mostly below about 14%; further: read at 38.3 µM for the half of the compounds with a filed dose; 0% is about no effect
# Pf growth 48h: P. falciparum growth inhibition at 48 hours (one generation); hit rate 5.9% among 310,000; P. falciparum luciferase growth in erythrocytes, 48 h; Potency, µM (doses to about 28.7 µM), for the others: top-dose activity change, negative = inhibition, most hits filed as inhibitors; further: potency means the concentration at half of the fitted maximal effect; on the % scale 0 is the no-effect control and ±100 the full control effect
#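 In quantitative HTS format, infected erythrocytes bearing luciferase-reporter parasites were treated for a single generation at 37 C. Luminescence after adding detection reagent served as the growth measure.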
# HCMV inh: inhibitors of human cytomegalovirus | HFF cells, HCMV-luciferase reporter, 72 h; stronger effect = lower value | activity change, negative = inhibition, % at 57.5 µM | hit rate 4.5% among 410,000 | AID 1259415; in the data active means activity change below about -60%; inconclusive means no clear call, values can overlap the other calls; inactive means above about -39%; further: on the % scale 0 is the no-effect control and ±100 the full control effect
#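 Luciferase read-out from HCMV-luciferase-infected HFFs (MOI 1 PFU/cell) 72 h post infection at 37C; compounds added after 16 h cell attachment; activity normalized between buffer-only basal and Salinomycin (10uM) inhibitor controls.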
# Shiga inhibitor: blocks Shiga toxin action in Vero cells. AID 2315. hit rate 9.2% among 290,000. Vero cells, Shiga toxin protein synthesis inhibition reporter. inhibition, % at 38.7 µM; in the data active means inhibition mostly above about 28%, no sharp cut-off; inactive means mostly below about 43%; further: 0% is about no effect
# * marks the source's active call; other numbers are inactive results; ? = inconclusive; nt = no result shown; + = active, no number; [ ] = remark or other dose. Only some compounds are listed: those with a hit (about 20% of all), similar ones and a draw of the others. Unless noted, the call rests on the fitted dose curve; in most records, active means well fitted inhibition curve with a large enough effect; inconclusive means small, poorly fitted or top-dose-only effect, or another doubt; inactive means no such curve, though single readings can be large or run the other way.
SMILES,Pf growth 96h,CHX counter,Pf growth 48h,HCMV inh,Shiga inhibitor
Cc1nnc2c3ccccc3c(Cl)nn12,?,2.0,46.0%,43.2,17.0
Cc1ccc(C)c(NC(=O)CSc2ncc3c(n2)-c2ccccc2N(Cc2ccccc2C)S3(=O)=O)c1,nt,nt,nt,4.0,nt
COc1ccc(-c2csc(N3CCOCC3)n2)cc1OC,-19.6%,51.3*,124.8%,97.1,74.6*
Cc1cc(N2CCOCC2)nc2ccc(NC(=S)NC(C)C)cc12,23.8%,1.1,0.6%[0.00184 µM],26.0,-4.4
Cc1cc([N+](=O)[O-])nn1CC(=O)Nc1cnc2ccccc2c1,?,-1.9,0.5%,-25.5,19.7
COc1cc(/C=C2/C(=N)N3C=CSC3=NC2=O)ccc1OCCCOc1c(C)cccc1C,7.7%,-1.9,14.0%,20.9,34.9
CN(CC(=O)NCc1ccccn1)S(=O)(=O)c1ccc(F)cc1,14.7µM*,0.5,16.9%,-13.0,11.5
CC(C)(C)c1ccc(OCc2ccc(C(=O)N/N=C3\CC4CC=CC34)cc2)cc1 (stereo not given),-16.1%,16.8*,10.2%,-68.2*,17.5
COc1ccccc1C(=O)NNC(=S)NC(=O)c1cccs1,30.8%,-6.3,7.5%,-77.7*,-13.1
COc1ccc(Cl)cc1CNC[C@H]1O[C@@H](n2ccc(N)nc2=O)[C@H](O)[C@@H]1O,nt,nt,nt,-6.1,nt
COCCCNC(=O)/C=C/c1ccc(Cl)cc1Cl,17.6%,17.5*,12.0%,26.3,53.7*
O=c1nc2c(-c3ccccc3F)n[nH]n2c2ccccc12,?,20.3*,80.3%,278.9,80.2*
O=c1[nH]c(=O)n(-c2cccc3ccccc23)c(O)c1C=NCc1ccc2c(c1)OCO2,-3.4%,-4.1,nt,-108.3*,-17.9
CCOC(=O)c1ccc2c(c1)N(CC#N)C(=O)C(C)(C)O2,29.4%,16.9*,?,14.8,30.7
O=C(NNC(=O)C1CCCCC1)c1cnccn1,25.8%,1.3,-3.7%,-32.9,-5.2
COc1ccc(-c2cnn3c(N)c(S(=O)(=O)C(C)(C)C)cnc23)cc1,31.4%,31.6*,43.3%,11.3,40.3
CC(NC(=O)/C(C#N)=C/c1cn(-c2ccccc2)nc1-c1ccc(F)cc1)c1ccccc1 (stereo not given),?,-6.1,?,29.4,-10.3
CCc1cc(CNC(=O)C2CCC(=O)N(Cc3ccc(Cl)cc3)C2)on1 (stereo not given),7.9%,-3.5,7.6%,-2.7,5.8
COc1ccc(NC(=O)c2ccc(-c3ccc([N+](=O)[O-])cc3)o2)cc1,-15.2%,8.7,18.3%,-60.8*,27.7
COC(=O)CCC(NC(=O)c1cc(C)oc1C)C(=O)OC (stereo not given),10.4µM*,2.3,12.1%,?,-3.6
O=C(Nc1ccccc1)N(CCN1CCOCC1)Cc1ccccc1F,1.1%,15.2*,1.7%,-5.7,-3.1
Cc1cc(C)n2c(=O)c3ccc(Cl)cc3nc2c1C#N,9.5%,26.6,38.8%,31.2,5.7
CCOc1ccc(OCC)c(NC(=O)c2ccc(-c3ccccc3)s2)c1,nt,nt,nt,67.5,nt
Cc1ccc[n+](CC(=O)Nc2c(Cl)cc(Cl)cc2Cl)c1,-7.4%,25.3*,2.9%,8.3,75.9*
COC(=O)c1ccc(-c2nc3ccccc3o2)cc1,?,13.3*,91.1%,nt,24.2
SMILES,Pf growth 96h,CHX counter,Pf growth 48h,HCMV inh,Shiga inhibitor
O=C(Nc1cc([N+](=O)[O-])ccc1N1CCOCC1)c1cccs1,38.0%,19.6,9.2%,4.5,-6.0
CC(=O)N/C(=C\c1ccccc1)C(=O)OCC(=O)c1ccccc1,30.3%,nt,14.2%,-25.4,nt
CC1=NN(c2ccccc2)C(=O)/C1=C/c1cc2cc(C)ccc2nc1N1CCCCC1,76.3%,23.5*,?,nt,43.2
Oc1ccc(N=Nc2cccc(Cl)c2)cc1C=Nc1ccc(N2CCOCC2)cc1,-3.9%,-6.9,?,55.4,-12.1
Cc1ccc(OCC(=O)Nc2ccc(OCc3cc(=O)n4ccsc4n3)cc2)cc1C,nt,nt,nt,-6.4,nt
Cc1ccc(C(OCC(C)(C)C[N+](C)(C)C)c2ccccc2)cc1 (stereo not given),?,-0.4,1.31µM*,-32.5,14.3
CN(C)c1ccc2c(O)cc(=O)n(C)c2c1,5.22µM*,-1.3,-4.4%,-15.5,31.3
